# From PubChem BioAssay AID2275 (Broad Institute, 2010)
# The whole screen tested about 30,000 compounds, of which about 190 (0.63%) were called active. What follows is part of a selection rich in actives, with near analogues and random picks from the rest. Values without a mark were called inactive. Cut-off read from the data, not from the text of the source: active = viability loss activity score above about 50%; inconclusive = no clear call, values can overlap the other calls; inactive = below about 35%.
# Experiment: cytotoxicity in HRASV12-transformed BJ fibroblasts – cell-based, luminescence, CellTiterGlo ATP, primary screen (AID 2275);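 note: higher score means fewer live cells and less ATP luminescence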
# Conditions: BJeLR fibroblasts viability, 48 h, hits give high values, HRASV12, hTERT and SV40 LT/ST transformed, concentration not given here
row,SMILES,viability loss activity score
1,Cc1c(C(=O)OC2CCCC2)[nH]c2c1C(=O)CCC2,-0.399%
2,O=C1CC(c2ccc(F)cc2)CC(O)=C1C=NCCN1CCN(C(=S)Nc2ccccc2)CC1 (stereo unspecified),8.57%
3,CC(C)NC(=O)Cn1c2ccccc2c2cn[nH]c(=O)c21,-1.32%
4,COC(=O)C1=C(N)Oc2cc(C)oc(=O)c2C1c1cccnc1 (stereo unspecified),-1.16%
5,C=CCC(c1cc(Cl)ccc1N)S(=O)(=O)c1ccc(C)cc1 (stereo unspecified),0.759%
6,CCOC(=O)C1CCN(C(=O)CN2C(=O)c3ccccc3C2=O)CC1,-3.08%
7,CS(=O)(=O)c1sc(C(=O)Nc2ccccc2Cl)c2c1C=CCC2,-1.24%
8,COc1ccc2c(c1)-c1c(ssc1=S)C(C)(C)N2C(C)=O,12.8%
9,C[C@@H]1CN([C@H](C)CO)C(=O)c2cc(NS(=O)(=O)c3ccc(Cl)cc3)ccc2O[C@@H]1CN(C)CC1CCCCC1,-2.47%
10,CC1(C)CC[C@]2(C(=O)O)CC[C@]3(C)C(=CCC4[C@@]5(C)CC[C@H](OC6O[C@H](CO)[C@@H](O)[C@H](O[C@@H]7O[C@H](CO)[C@@H](O)[C@H](O)[C@H]7O)[C@H]6O)C(C)(C)C5CC[C@]43C)[C@@H]2C1 (stereo partly specified),17.9%
11,CCc1c(C)c(C#N)c2nc3ccccc3n2c1-n1ccnc1,1.77%
12,Cc1ccc(-n2cc(-c3ccccc3)c3c(NN4CCOCC4)ncnc32)cc1Cl,0.765%
13,Cc1ccccc1C(=O)Nc1ccc(NC(=O)c2ccc(C(C)(C)C)cc2)cc1,-4.36%
14,O=C1c2ccccc2C(=O)N1CCCC(=O)n1ccc2ccccc21,-4.38%
15,CSc1cccc(NC(=O)CSc2nncn3c2cc2sccc23)c1,-1.6%
16,C=CCn1c(SCc2ccc(C(=O)O)cc2)nnc1-c1cccc(OC)c1,-6.6%
17,COc1ccc(/C=C2\SC(=O)N(c3ccc(C)cc3)C2=O)cc1,-2.92%
18,CCN(CC)C(=O)Cn1cc(SCc2ccccc2)c2ccccc21,-2.18%
19,CC[C@H]1CN2CCc3cc(OC)c(OC)cc3[C@@H]2C[C@@H]1C[C@H]1NCCc2cc(OC)c(OC)cc21,96.1% (active)
20,COc1ccc(-c2coc3c(C)c4oc(=O)c5cc(OC)ccc5c4cc23)cc1,-3.61%
21,CC(C)(C)c1nc(=S)[nH][nH]1,-5.55%
22,C=CC1(C)C=C2CCC3C(C)(C)C(O[C@@H]4O[C@@H](CO)[C@H](O)[C@H]4O)CCC3(C)C2CC1O[C@@H]1O[C@H](C)[C@@H](OC)[C@H](O)[C@H]1O (stereo partly specified),-5.62%
23,C=C1SC(Nc2ccc(C)cc2)=NC1(C)C,0.0102%
24,Nn1c(C(=O)N2CCCC2)nc2ccccc2c1=O,-0.611%
25,CCOC(=O)c1c(C)n(C)c2ccccc12,1.79%
26,O=C(NCCCN1CCCC1)c1cc(-c2ccncc2)nc2ccccc12,3.5%

row,SMILES,viability loss activity score
1,C[C@@H]1CN([C@H](C)CO)C(=O)c2cccc(NS(=O)(=O)c3ccc(F)cc3)c2O[C@@H]1CN(C)C(=O)Nc1ccc(F)cc1,3.97%
2,Cc1ccc(N2C(=O)c3oc4cc(C)c(C)cc4c(=O)c3C2c2ccc(O)cc2)nc1 (stereo unspecified),-1.21%
3,CCOC(=O)N1CCN(C(=O)CSc2ncnc3c2nnn3Cc2ccc(F)cc2)CC1,-1.44%
4,COc1cc2c(C(=O)N3CCN(c4ccccc4)CC3)cn(CC(C)C)c(=O)c2cc1OC,-11.1%
5,C/C=C(/C)C(=O)O[C@H]1CC(C)(C)C[C@H]2C3=CCC4[C@@]5(C)CC[C@H](O[C@@H]6O[C@H](C(=O)O)[C@@H](O[C@@H]7O[C@H](CO)[C@H](O)[C@H](O)[C@H]7O[C@@H]7O[C@H](CO)[C@@H](O)[C@H](O)[C@H]7O)[C@H](O)[C@H]6O[C@@H]6O[C@@H](C)[C@H](O)[C@@H](O)[C@H]6O)C(C)(C)C5CC[C@@]4(C)[C@]3(C)[C@@H](OC(C)=O)[C@@H](O)[C@@]12COC(C)=O (stereo partly specified),72.5% (active)
6,CCOC(=O)C1C=C2C(=O)N3C=CC=CC3N=C2N(C(C)C)C1=NC(C)=O (stereo unspecified),-1.61%
7,O=C(Nc1ccccc1C(=O)O)c1ccc(CN2CCOCC2)cc1,8.6%
8,Cc1cc(C)c2c(c1)CC(C)(C)c1[nH]c(-c3ccccc3)nc1-2,-0.635%
9,CCN(C(=O)CSc1nc2ccccc2c2nc3ccccc3n12)c1cccc(C)c1,0.323%
10,Cc1cc(C)n(-c2ccc(-n3cccc3/C=C(/C#N)S(=O)(=O)c3ccccc3)cc2)n1,1.25%
11,COc1ccc(CN(C)C[C@H]2Oc3c(NC(=O)C4CCCCC4)cccc3C(=O)N([C@@H](C)CO)C[C@@H]2C)cc1,0.512%
12,C[C@@H]1CN([C@H](C)CO)C(=O)c2cc(NS(=O)(=O)c3cccs3)ccc2O[C@@H]1CN(C)Cc1ccc(C(F)(F)F)cc1,0.614%
13,CC(C)(C)c1cc(C(=O)Oc2ccc(Cl)cc2)n(Cc2ccccc2)n1,4.03%
14,CCC(Sc1nc2ccsc2c(=O)n1Cc1ccccn1)C(=O)Nc1cccc(OC)c1 (stereo unspecified),-2.12%
15,Cc1ccc2nc(-c3ccc(NC(=O)C4CCC4)cc3)sc2c1,-1.59%
16,COc1cc2c(c(OC)c1)C(c1ccccc1OC)CC(=O)N2 (stereo unspecified),0.526%
17,O=C(O)CSc1nnc(COc2ccc(Cl)cc2)n1-c1ccc(Br)cc1,0.406%
18,C[C@@H]1CN([C@H](C)CO)C(=O)c2cc(NS(=O)(=O)c3cccs3)ccc2O[C@H]1CN(C)Cc1ccncc1,1.52%
19,O=C(Nn1cnc2ccccc2c1=O)c1ccccc1,3.68%
20,CC(=O)NN1C(=O)c2ccccc2NC1c1ccccc1 (stereo unspecified),-1.21%
21,Cc1ccc(S(=O)(=O)N(CC(=O)NC2CC2)C2CCCCC2)cc1,5.79%
22,COc1ccc(NC(=S)N2CCCC(c3ccccc3)=N2)cc1,-2.21%
23,CCOC(=O)c1c(NC(=S)Nc2ccc(OC)cc2)sc2c1CC(C(C)C)OC2 (stereo unspecified),3.67%
24,Cc1ccc(CC2C(=O)N(c3cccc(C(F)(F)F)c3)C(=O)C2C)cc1 (stereo unspecified),1.06%
25,CCOc1cc(CNc2ccc(OC)cc2)ccc1OCC(=O)NC(C)(C)C,-0.358%
26,CSc1c(CC(=O)Nc2ccc(C)cc2)[nH]c2ccccc12,1.08%

row,SMILES,viability loss activity score
1,Oc1ccc(CN2CCCC2)c2cccnc12,-4.68%
2,CCC1CCCCN1C(=O)c1ccc(F)cc1 (stereo unspecified),5.08%
3,C/C=C(/C)C(=O)O[C@H]1CC(C)(C)C[C@H]2C3=CCC4[C@@]5(C)CC[C@H](O[C@@H]6O[C@H](C(=O)O)[C@@H](O[C@@H]7O[C@H](CO)[C@H](O)[C@H](O)[C@H]7O[C@@H]7O[C@H](CO)[C@@H](O)[C@H](O)[C@H]7O)[C@H](O)[C@H]6O[C@@H]6O[C@@H](C)[C@H](O)[C@@H](O)[C@H]6O)C(C)(C)C5CC[C@@]4(C)[C@]3(C)[C@@H](O)[C@@H](O)[C@@]12CO (stereo partly specified),104% (active)
4,O=C(NCCc1ccccc1)c1nnc(Cc2ccc(F)cc2)o1,-0.807%
5,C[C@H]1CN([C@@H](C)CO)C(=O)c2cc(NC(=O)Cc3cn(C)c4ccccc34)ccc2O[C@H]1CN(C)Cc1ccc(Cl)c(Cl)c1,-2.28%
6,C[C@H](CO)N1C[C@H](C)[C@H](CN(C)S(=O)(=O)c2cccs2)Oc2c(NC(=O)Nc3ccc4c(c3)OCO4)cccc2C1=O,1.64%
7,CCS(=O)(=O)C(=C(Nc1ccccc1)Nc1ccccc1)S(=O)(=O)CC,21.6%
8,Cc1oc2cc(Br)c(OC(=O)c3ccco3)cc2c1C(=O)OC(C)C,-1.39%
9,O=C(CCSc1nc(-c2ccco2)cc(C(F)(F)F)n1)N1CCCCC1,-3.03%
10,CNC(=O)NC(=O)CSc1ncnc2sc(-c3ccccc3)cc12,7.62%
11,C=CCNC(=O)/C=C/c1ccc(C(C)C)cc1,-1.64%
12,O=C(Nc1ccncc1)c1cccc(COc2ccc3ccccc3c2)c1,12.1%
13,Cc1ccc(NC(=S)Nc2ccc(C)cc2)cc1,2.21%
14,O=C(CSc1ccc(Cl)cc1)N1CCc2ccccc21,8.93%
15,Cc1ccc(S(=O)(=O)n2c(C)cc(C(=O)O)c2C)cc1,-6.81%
16,NC1=NC(=O)C(Cc2cccc(Cl)c2)S1 (stereo unspecified),-0.141%
17,CCc1ccc(NC(=O)NC(C)(C)C)cc1,-4.47%
18,Cc1ccccc1NC(=O)Nc1ccccc1N1CCCCC1,1.43%
19,CCCN(CCC)Cc1c(O)ccc2c(=O)c(-c3ccccc3)coc12,3.33%
20,COc1ccc(NS(=O)(=O)c2ccc3c(c2)OCC(=O)N3)cc1,3.85%
21,CC1(C)Cc2c(cnn2-c2ccc(F)cc2)-c2nc3ccccc3nc21,-0.68%
22,CC(=O)NC(c1ccccc1)c1ccc2cccnc2c1O (stereo unspecified),76.4% (active)
23,O=C(Nc1cccnc1)c1cc2c(s1)-c1ccccc1CC2,2.6%
24,Cc1ccc(S(=O)(=O)Nc2ccc3c(c2)C(=O)N([C@H](C)CO)C[C@H](C)[C@H](CN(C)S(C)(=O)=O)O3)cc1,0.992%
